Results as given in PubChem BioAssay AID493194 (Broad Institute, 2011).
Measured potencies and affinities stand elsewhere. Inconclusive results are not listed. The source made the active and inactive calls.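 The calls were made as follows: active = a valid curve of falling signal whose half-effect concentration is at most ten times the top tested dose; inconclusive = flat curve at 30 to 70% inhibition, or poor fit; inactive = signal rise, flat within 30%, or potency beyond limit.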

The molecules below were run against Scavenger receptor class B member 1 (Mus musculus) (UniProt Q61009) (assay: inhibitors of SR-BI mediated HDL lipid uptake, dose response, ldlA[mSR-BI] cells, fluorescence, cherry pick (AID 493194;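 also: CHO cells lacking LDL receptor and overexpressing mouse SR-BI; cellular uptake of fluorescently labeled HDL measured as cell fluorescence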)). Settings: CHO ldlA[mSR-BI] DiI-HDL uptake fluorescence, 3 h; series mostly up to 35 µM.
Scavenger receptor class B member 1 (Mus musculus), sequence (Q61009 whole entry, looked up): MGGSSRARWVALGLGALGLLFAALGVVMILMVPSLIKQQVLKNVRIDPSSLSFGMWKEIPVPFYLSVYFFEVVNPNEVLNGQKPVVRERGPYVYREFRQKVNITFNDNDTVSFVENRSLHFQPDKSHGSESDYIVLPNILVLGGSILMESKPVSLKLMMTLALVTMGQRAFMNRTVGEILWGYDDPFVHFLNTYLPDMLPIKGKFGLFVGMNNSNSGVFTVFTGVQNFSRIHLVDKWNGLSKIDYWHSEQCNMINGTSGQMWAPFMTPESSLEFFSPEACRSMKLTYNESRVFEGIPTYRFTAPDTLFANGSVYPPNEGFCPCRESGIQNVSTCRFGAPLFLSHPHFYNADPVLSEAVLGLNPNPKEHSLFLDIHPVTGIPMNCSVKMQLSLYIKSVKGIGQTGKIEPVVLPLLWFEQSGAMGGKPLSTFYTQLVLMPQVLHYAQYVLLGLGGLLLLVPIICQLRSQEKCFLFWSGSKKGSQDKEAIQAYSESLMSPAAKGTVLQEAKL

outcome, inactive:
CN(Cc1ccccc1N1CCCC1)C(=O)c1cc2cc(Cl)ccc2o1
COc1ccc(OC)c2[nH]c(C(=O)N3CCC(C(=O)O)CC3)cc12
CCCCn1nc2cc(C(=O)NC3CCCc4ccccc43)ccc2c1OCC (stereo not drawn)
Cc1cc(NC(=O)Nc2ccccc2)n(-c2ccccc2)n1
C=CCOC(=O)c1[nH]c2c(c1C)C(=O)CC(c1cc(OC)c(OC)c(OC)c1)C2 (stereo not drawn)
O=C(CN1CCN(c2ncc(C(F)(F)F)cc2Cl)CC1)NCCNc1ncc(C(F)(F)F)cc1Cl
COC(=O)c1c(C)[nH]c(C(=O)C(C)OC(=O)C2CC(=O)N(c3ccc(C)cc3)C2)c1C (stereo not drawn)
Cc1ccc2nc(-c3ccccc3)cc(C(=O)N3CCN(c4ccccc4O)CC3)c2c1
COc1cccc(-c2nnc(SC(C(=O)c3c[nH]c4ccccc34)c3ccccc3)n2C)c1 (stereo not drawn)
COc1ccc2c(c1)OC[C@H]1[C@H]2N2C(=O)c3cc(Cl)ccc3NC(=O)[C@@]2(C)[C@H]1c1ccccc1
COCCCNc1nc2c(-c3cccc(C)c3)nnn2c2ccccc12
CC(=O)c1cccc(NC(=O)c2ccc3c(c2)CCN3S(=O)(=O)c2ccccc2)c1
Cc1cc2oc(=O)cc(-c3ccccc3)c2c(C)c1-c1ccc(C(F)(F)F)cc1
COc1cccc(-c2csc(N3CCN(CC(=O)NNC(=O)c4ccc(Br)cc4)CC3)n2)c1
O=C(c1ccc(S(=O)(=O)NCc2ccco2)cc1)N1CCN(Cc2ccccc2F)CC1
Cc1sc(NC(=O)CN2CCOCC2)nc1-c1ccc2c(c1)CCN2S(=O)(=O)c1ccccc1
Cc1ccc(Sc2nc(-c3ccccc3)nnc2C(F)(F)F)cc1
Cc1c(Cl)cccc1S(=O)(=O)N1CCC(C(=O)NNC(=O)C2CC2)CC1
CCC(C(=O)NC1CCCC1)N(C(=O)Cn1nnc(-c2ccc(OC)c(OC)c2)n1)c1cccc(O)c1 (stereo not drawn)
COc1cc(OC)cc(C(=O)N[C@H](C(=O)Nc2nc(-c3cc(OC)ccc3OC)cs2)C(C)C)c1
COc1ccc(N(CC(=O)NC2CCCC2)C(=O)Cn2nnc(-c3ccc(OC)c(OC)c3)n2)cc1
C[C@@H]1COC(=O)[C@H](NC(=O)OCC2c3ccccc3-c3ccccc32)C/C=C\C[C@@H](CC(=O)N[C@H](CO)Cc2ccccc2)C(=O)N1
COc1ccc(OCC(O)Cn2c(Nc3cccc(C)c3)nc3c2c(=O)n(C)c(=O)n3C)cc1 (stereo not drawn)
